From PubChem BioAssay (NCATS)
Records with an inconclusive call do not appear. Entries that show only a call come without a potency. The source made the active and inactive calls. Unless noted, calls come from the whole dose curve.

Legend:
[1] = qHTS for Inhibitors of the Functional Ribonucleoprotein Complex (vRNP) of Lassa (LASV) Arenavirus: LASV Primary Screen - GLuc reporter signal (AID 1347082; calls by dose curve; tested in HEK293 reporter line; note: nearly all actives have a fitted effect of over 60% in size; note: potency is the fitted concentration of half-maximal effect)
[2] = qHTS for Inhibitors of the Functional Ribonucleoprotein Complex (vRNP) of Lassa (LASV) Arenavirus: Viability assay - alamar blue signal for LASV Primary Screen (AID 1347083; calls by dose curve; tested in HEK293 reporter line; note: nearly all actives have a fitted effect of over 80% in size; note: potency is the fitted concentration of half-maximal effect)
[3] = qHTS for Inhibitors of the Functional Ribonucleoprotein Complex (vRNP) of Lymphocytic Choriomeningitis Arenaviruses (LCMV): Viability assay - alamar blue signal for LCMV Primary Screen (AID 1347085; calls by dose curve; tested in HEK293 reporter line; note: nearly all actives have a fitted effect of over 80% in size; note: potency is the fitted concentration of half-maximal effect)
[4] = molecular target: Nucleoprotein (Lymphocytic choriomeningitis virus (strain Armstrong)) (UniProt P09992); assay: qHTS for Inhibitors of the Functional Ribonucleoprotein Complex (vRNP) of Lymphocytic Choriomeningitis Arenaviruses (LCMV): LCMV Primary Screen - GLuc reporter signal (AID 1347086); note: nearly all actives have a fitted effect of over 70% in size; note: potency is the fitted concentration of half-maximal effect
[5] = Confirmatory qHTS to identify inhibitors of SARS-CoV-2 cell entry (AID 1645844); note: potency is the fitted concentration of half-maximal effect; nearly all actives have a fitted effect of over 45% in size
Outline: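 Luminescence from a luciferase reporter, read 48 hr after pseudotyped-particle addition, gives entry signal, normalised to spike-bearing PP wells and bald PP lacking fusion protein wells. Cells are Expi293F stably expressing human ACE2, compound-pretreated 1 hr.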

[6] = Cytotoxicity counterscreen for inhibitors of SARS-CoV-2 cell entry (AID 1645845); note: nearly all actives have a fitted effect of over 50% in size
Outline: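 48 h compound treatment (after 1 h preincubation), HEK293-ACE2 cells, 37 C/5% CO2; ATP luminescence endpoint; normalized to cell wells and media blanks.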

[7] = Primary qHTS to identify inhibitors of SARS-CoV-2 cell entry (AID 1645846); settings: activity change, negative = inhibition: at 57.1 µM (top of the series) unless noted; note: nearly all actives have a fitted effect of over 45% in size
Outline: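 HEK293-ACE2 (Expi293F, stable hACE2), 1500 cells/well, o/n 37C; cpd 23 nL pin, 1 h; MLV-PP w/ SARS-CoV-2-S (Wuhan-Hu-1, Δ19 C-term); 48 h 37C; Bright-Glo luminescence; normalized vs S-PP and bald PP.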

[8] = VSVG counterscreen qHTS to identify inhibitors of SARS-CoV-2 cell entry (AID 1645847); note: potency is the fitted concentration of half-maximal effect; nearly all actives have a fitted effect of over 65% in size
Outline: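 Expi293F/hACE2 cells, overnight plating; cpd 1 h, 37C/5% CO2; + VSV-G PP (MLV pseudotyping), 48 h; supernatant removed, Bright-Glo luciferase read. Norm: VSV-G PP and bald PP wells.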

[9] = molecular target: Cytochrome P450 3A4 (Homo sapiens) (UniProt P08684); assay: qHTS Assay for Inhibitors and Substrates of Cytochrome P450 3A4 (AID 884; active = well fitted curve in the direction sought with a large enough effect; an effect the other way counts as inactive or inconclusive; note: nearly all actives have a fitted effect of over 50% in size)
Outline: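 20 nM human CYP3A4 with 25 uM Luciferin-PPXE (at KM) in 200 mM KPO4, preincubated 10 min with compound; NADPH regeneration started a 60 min RT reaction. Luciferin detected by luminescence, normalized to 57 uM ketoconazole as full inhibition.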

[10] = Confirmation and Secondary Assay for Modulators of Hemoglobin Beta Chain Splicing at IVS2 654 locus (AID 910; active = well fitted curve in the direction sought with a large enough effect; an effect the other way counts as inactive or inconclusive;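 note: HeLa cells stably carrying EGFP split by mutant beta-globin IVS2-654 intron; per-well total GFP intensity by laser scanning cytometry after 2-day treatment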)
Outline: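 Readout: per-well total peak green fluorescence (488 nm ex, 500–520 nm em) from objects 5–250 µm, reflecting correct splicing of an EGFP-654 reporter. Compounds were applied for 2 days at 37 °C to overnight-plated HeLa EGFP-654 cells; controls were DMSO and 500 nM IVS2-654 PNA.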

[11] = Confirmation and Secondary Assay for Modulators of Hemoglobin Beta Chain Splicing at IVS2 705 locus (AID 930; active = well fitted curve in the direction sought with a large enough effect; an effect the other way counts as inactive or inconclusive;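 note: HeLa cells stably expressing the EGFP-705 splicing reporter; GFP fluorescence per well restored by corrected splicing of the IVS2-705 intron in EGFP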)
Outline: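 Per-well GFP, captured at 1 x 8 µm resolution with 488 nm excitation, served as the read-out for HeLa EGFP-705 cells incubated 2 days with test compound versus DMSO.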

[12] = qHTS Assay for Lipid Storage Modulators (AID 1519); settings: Drosophila S3 cells, BODIPY lipid droplet/cell ratio, laser cytometry, cells loaded with oleic acid
Outline: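 Cells seeded at 5,000 per well were treated with compounds over a concentration series and loaded with oleic acid (400 uM, as added). Lipid droplet fluorescence (488 nm excitation, 500-530 nm channel) was read by laser-scanning cytometry and normalized to 20 uM Triacsin C.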

[13] = molecular target: Ubiquitin carboxyl-terminal hydrolase 1 (Homo sapiens) (UniProt O94782); assay: Inhibitors of USP1/UAF1: Pilot qHTS (AID 504865; active = well fitted curve in the direction sought with a large enough effect; an effect the other way counts as inactive or inconclusive;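 note: rhodamine fluorescence freed from ubiquitin-rhodamine substrate followed over time; top concentration of the series differs between compounds; nearly all actives have a fitted effect of over 35% in size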)
Outline: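 1nM USP1/UAF1 + cpd, 15 min RT; start w/ Ub-Rho 150nM final; kinetic FL 480/540 nm, 6 reads q60 s. Buffer 50mM HEPES pH 7.8, 0.5mM EDTA, 1mM TCEP, 0.01% Tween-20, 0.1 mg/ml BSA.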

[14] = Confirmatory qHTS for activators (rescue) of SARS-CoV-2 Cytopathic Effect (CPE) (AID 1508606); note: potency is the fitted concentration of half-maximal effect; nearly all actives have a fitted effect of over 70% in size

Nucleoprotein (Lymphocytic choriomeningitis virus (strain Armstrong)), sequence (P09992 whole entry, looked up): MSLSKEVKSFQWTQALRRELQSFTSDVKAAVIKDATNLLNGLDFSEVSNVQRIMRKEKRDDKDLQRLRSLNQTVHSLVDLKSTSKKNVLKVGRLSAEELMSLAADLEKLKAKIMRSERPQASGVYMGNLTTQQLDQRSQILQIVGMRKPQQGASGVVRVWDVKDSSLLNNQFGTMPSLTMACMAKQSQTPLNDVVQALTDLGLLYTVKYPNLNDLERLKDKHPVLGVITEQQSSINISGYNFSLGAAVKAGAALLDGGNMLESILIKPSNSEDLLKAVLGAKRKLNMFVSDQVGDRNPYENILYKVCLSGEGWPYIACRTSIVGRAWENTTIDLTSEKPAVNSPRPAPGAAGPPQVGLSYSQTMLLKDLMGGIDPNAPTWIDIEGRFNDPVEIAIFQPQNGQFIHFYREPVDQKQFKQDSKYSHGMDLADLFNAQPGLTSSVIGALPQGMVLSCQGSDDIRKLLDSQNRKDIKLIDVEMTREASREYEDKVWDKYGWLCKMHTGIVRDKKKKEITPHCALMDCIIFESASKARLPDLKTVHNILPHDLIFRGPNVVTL
Cytochrome P450 3A4 (Homo sapiens), sequence (P08684 whole entry, looked up): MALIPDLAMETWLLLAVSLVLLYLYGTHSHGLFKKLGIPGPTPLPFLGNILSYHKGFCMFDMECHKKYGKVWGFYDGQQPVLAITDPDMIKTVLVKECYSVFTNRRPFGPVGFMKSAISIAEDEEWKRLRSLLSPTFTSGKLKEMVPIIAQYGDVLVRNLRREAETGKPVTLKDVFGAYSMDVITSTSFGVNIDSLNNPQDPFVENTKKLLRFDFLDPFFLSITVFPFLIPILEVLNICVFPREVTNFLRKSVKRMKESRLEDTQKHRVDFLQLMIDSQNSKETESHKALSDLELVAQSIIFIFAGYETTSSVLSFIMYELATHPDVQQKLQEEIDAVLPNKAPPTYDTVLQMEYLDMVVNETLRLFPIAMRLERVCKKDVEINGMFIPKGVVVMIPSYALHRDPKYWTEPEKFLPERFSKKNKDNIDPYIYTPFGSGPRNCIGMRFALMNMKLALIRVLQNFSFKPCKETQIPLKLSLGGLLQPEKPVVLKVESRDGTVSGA
Ubiquitin carboxyl-terminal hydrolase 1 (Homo sapiens), sequence (O94782 whole entry, looked up): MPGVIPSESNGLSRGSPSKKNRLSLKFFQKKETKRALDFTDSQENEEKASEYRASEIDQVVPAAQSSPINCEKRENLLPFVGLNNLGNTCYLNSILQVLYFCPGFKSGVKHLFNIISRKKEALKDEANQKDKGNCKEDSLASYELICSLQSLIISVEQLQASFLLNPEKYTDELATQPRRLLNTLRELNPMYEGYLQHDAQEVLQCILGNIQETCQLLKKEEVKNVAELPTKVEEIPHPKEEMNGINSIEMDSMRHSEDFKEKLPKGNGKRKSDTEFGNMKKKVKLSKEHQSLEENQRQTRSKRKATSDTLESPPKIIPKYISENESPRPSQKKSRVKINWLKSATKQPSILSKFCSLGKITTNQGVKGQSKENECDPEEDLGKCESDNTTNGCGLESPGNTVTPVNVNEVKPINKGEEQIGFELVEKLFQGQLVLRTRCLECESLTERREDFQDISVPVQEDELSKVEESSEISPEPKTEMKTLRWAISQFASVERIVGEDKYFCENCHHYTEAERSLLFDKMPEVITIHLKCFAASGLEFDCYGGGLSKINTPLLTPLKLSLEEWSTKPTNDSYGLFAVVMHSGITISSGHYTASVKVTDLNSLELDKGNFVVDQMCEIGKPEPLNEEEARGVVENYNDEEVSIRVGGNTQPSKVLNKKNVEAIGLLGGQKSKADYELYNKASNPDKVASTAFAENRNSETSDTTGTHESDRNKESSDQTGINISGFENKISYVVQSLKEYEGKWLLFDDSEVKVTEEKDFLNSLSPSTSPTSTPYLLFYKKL

With CCCCC(C)(C)[C@H](O)C=C[C@H]1[C@H](O)CC(=O)[C@H]1CC=CCCCC(=O)O the Potency [1] was “inactive”, the Potency [2] was “inactive” and the Potency [3] was “inactive”. For the same molecule, the Potency [4] was “inactive”, the Potency [5] was 17.1 µM (active) and the Potency [6] was “inactive”. For the same molecule, the activity change, negative = inhibition [7] was -55.7% and the Potency [8] was 19.2 µM (active).
In the case of C[C@@]12CCC(OS(=O)(=O)O)C[C@@H]1CCC1C2CC[C@]2(C)C(=O)CCC12 (some centres not stated), the Potency [9] was “inactive”, the Potency [10] was “inactive” and the outcome [11] was “inactive”. For the same molecule, the activity change, negative = inhibition ([12]; at 57.5 µM (top of the series)) was 7.66% (inactive), the max response ([12]; measured here: cell count channel max response) was 17.5% and the max response ([12]; measured here: lipid channel max response) was 28%. The Potency [13] was “inactive”, the Potency [1] was “inactive” and the Potency [2] was “inactive”. For the same molecule, the Potency [3] was “inactive” and the Potency [4] was “inactive”.
With C=C1C(=O)[C@@]23C(CC[C@@H]1[C@H]2O)[C@@]12CO[C@]3(O)[C@@H](O)[C@@H]1C(C)(C)CC[C@@H]2O (some centres not stated) the Potency [1] was 9.68 µM (active), the Potency [2] was 6.85 µM (active) and the Potency [3] was 2.17 µM (active). For the same molecule, the Potency [4] was 1.22 µM (active) and the Potency [14] was 10 µM (active).
With CC[C@@]1([C@@H]2O[C@@H]([C@H]3O[C@@](O)(CO)[C@H](C)C[C@H]3C)C[C@H]2C)CC[C@H]([C@]2(C)CC[C@]3(C[C@H](O)[C@@H](C)[C@@H]([C@@H](C)[C@@H](OC)[C@H](C)C(=O)O)O3)O2)O1 the Potency [1] was 0.376 µM (active), the Potency [2] was 3.35 µM (active) and the Potency [3] was 4.21 µM (active). For the same molecule, the Potency [4] was 1.06 µM (active) and the Potency [6] was “inactive”.
For COc1ccc(Nc2nccc(NCCO)n2)cc1, the Potency [1] was “inactive”, the Potency [2] was “inactive” and the Potency [3] was “inactive”. The Potency [4] was “inactive” and the Potency [6] was “inactive”.
With O=C(c1ccc(C(=O)N2CCC(N3CCCC3)CC2)c(Nc2ccccc2)c1)N1CCC(N2CCCC2)CC1 the Potency [1] was “inactive”, the Potency [2] was “inactive” and the Potency [3] was “inactive”. For the same molecule, the Potency [4] was “inactive” and the Potency [6] was “inactive”.
For O=C1CN2Cc3c(ccc(Cl)c3Cl)N=C2N1, the Potency [1] was “inactive”, the Potency [2] was “inactive” and the Potency [3] was “inactive”. For the same molecule, the Potency [4] was “inactive”, the Potency [6] was “inactive” and the Potency [7] was “inactive”.
With O=C(O)Cc1cccc(OCCCN(Cc2cccc(C(F)(F)F)c2Cl)CC(c2ccccc2)c2ccccc2)c1 the Potency [1] was “inactive”, the Potency [2] was “inactive” and the Potency [3] was “inactive”. For the same molecule, the Potency [4] was “inactive” and the Potency [6] was “inactive”.
With COC(=O)C1C2CC3c4[nH]c5cc(OC)ccc5c4CCN3CC2CC(OC(=O)c2cc(OC)c(OC)c(OC)c2)C1OC (configuration not stated) the Potency [1] was “inactive”, the Potency [2] was “inactive” and the Potency [3] was “inactive”. The Potency [4] was “inactive” and the Potency [6] was “inactive”.
In the case of COc1cc(SC)ccc1C(=O)N1CCC(Cc2ccccc2)CC1, the Potency [1] was “inactive”, the Potency [2] was “inactive” and the Potency [3] was “inactive”. The Potency [4] was “inactive” and the Potency [6] was “inactive”.
In the case of O=c1ncn2nc(Sc3ccc(F)cc3F)ccc2c1-c1c(Cl)cccc1Cl, the Potency [1] was “inactive”, the Potency [2] was “inactive” and the Potency [3] was “inactive”. The Potency [4] was “inactive” and the Potency [6] was “inactive”.
For Cc1ccc(S(=O)(=O)OCC(=O)Nc2ccc(C(=O)O)c(O)c2)cc1, the Potency [1] was “inactive”, the Potency [2] was “inactive” and the Potency [3] was “inactive”. The Potency [4] was “inactive”, the Potency [6] was “inactive” and the activity change, negative = inhibition [7] was 2.59%.
In the case of O=S(=O)(O)c1ccc2cc(N=Nc3cc(S(=O)(=O)O)c4cccnc4c3O)ccc2c1, the Potency [1] was “inactive”, the Potency [2] was “inactive” and the Potency [3] was “inactive”. The Potency [4] was “inactive”, the Potency [6] was “inactive” and the Potency [7] was “inactive”.
